Results on 2 molecules are retold here after PubChem BioAssay (NCATS).

Each structure is given as a SMILES string. Results filed as inconclusive are left out. Activity calls are given as the source filed them. Unless noted, calls come from the whole dose curve; as a rule, active = well fitted curve in the direction sought with a large enough effect; inconclusive = small, poorly fitted or top-dose-only effect, or another doubt; inactive = no such curve, though single readings can be large; an effect the other way counts as inactive or inconclusive.

Test [1] deals with Endonuclease 4 (Escherichia coli (strain K12)) (UniProt P0A6C1). In words: Counterscreen for APE1 Inhibitors: qHTS Validation Assay for Inhibitors of Endonuclease IV (AID 1708). Note: potency is the fitted concentration of half-maximal effect. Summed up: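 Enzymatic AP-site incision assay using a double-stranded THF substrate labelled with TAMRA and BHQ-2; released fluorescence signals activity. Enzyme 2 nM, substrate 50 nM, 15 min compound preincubation.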

Test [2] concerns the target Ferritin light chain (Equus caballus) (UniProt P02791). In words: qHTS Validation Assay for Identification of Novel General Anesthetics (AID 2323). Note: potency is the fitted concentration of half-maximal effect. Summed up:
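Horse-spleen apoferritin (10 uM) in PBS with 50% saturated 1-aminoanthracene; compounds pin-transferred, 10 min at room temperature. Fluorescence read at 380/535 nm, normalized to free 1-AMA and 1-AMA/apoferritin values; four-parameter Hill fit.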

Test [3] is described as follows: Validation screen for inhibitors of Lassa infection (AID 463096; calls by dose curve; note: % is set by controls: 0 for no effect and ±100 for the full control effect).
The target in test [4] is M-phase phosphoprotein 8 (Homo sapiens) (UniProt Q99549). The test is described as follows: qHTS Validation Assay for Inhibitors for MPP8 Chromodomain Interactions with Methylated Histone Tails (AID 488949). Note: potency is the fitted concentration of half-maximal effect; nearly all actives have a fitted effect of over 55% in size. In short, it runs like this:
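MPP8 (50 nM) was pre-bound to 50 nM biotinylated H3(1-18)K9me3 peptide in PBS pH 7.4 with 0.01% Tween-20. Compounds were then added for 30 min at room temperature, and complex disruption was read by AlphaScreen with streptavidin donor and nickel-chelate acceptor beads.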
In general terms: In qHTS, concentration-response curves come from the screen itself.

In test [5] the target is ATP-dependent 6-phosphofructokinase (Trypanosoma brucei brucei) (UniProt O15648). In words: qHTS Assay to Find Inhibitors of T. brucei phosphofructokinase: hit validation (AID 492961). Note: potency is the fitted concentration of half-maximal effect. Summed up:
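ADP-Glo luminescence read-out of ADP formed by 1.25 nM PFK from 0.1 mM ATP and 0.5 mM F6P (TEA pH 8.0, 45 min, RT). Compounds titrated; activity normalized to no-enzyme and full-enzyme controls.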

In test [6] the target is Luciferin 4-monooxygenase (Photinus pyralis) (UniProt P08659). In words: Biochemical firefly luciferase enzyme assay for NPC (AID 624030). Note: potency is the fitted concentration of half-maximal effect; nearly all actives have a fitted effect of over 70% in size. In short, it runs like this: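 Direct inhibition of firefly luciferase enzyme (10 nM final, 50 mM Tris Acetate) assessed by luminescence within 5 minutes. Percent activity scaled between DMSO and PTC124 positive control, with concentration-effect curves classified by fit quality and response.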

Test [7] can be described thus: S16 Schwann cell viability assay (CellTiter-Glo assay) (AID 624031). Note: potency is the fitted concentration of half-maximal effect; nearly all actives have a fitted effect of over 70% in size. In short, it runs like this: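 This viability control uses native rat S16 Schwann cells grown in DMEM plus 10% FBS. After a 24 h compound treatment at 37 °C, CellTiter-Glo luminescence reports ATP content, scaled against DMSO-treated and cell-free wells.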
Background: In ATP-based viability assays light output follows the ATP content of the culture.

Test [8] can be described thus: S16 Schwann cell PMP22 intronic element firefly luciferase assay (AID 624032). Note: potency is the fitted concentration of half-maximal effect; nearly all actives have a fitted effect of over 30% in size. Summed up:
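Luciferase reporter of PMP22 intronic-element expression in stably transfected S16 rat Schwann cells, read by ONE-Glo luminescence after 24 h compound exposure at 37 C. Activity scaled between DMSO (0%) and positive-control PTC124; concentration-effect curves quality-classified.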

The nature of test [9]: qHTS profiling for inhibitors of Plasmodium falciparum proliferation (AID 504749).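 For activity, negative = inhibition: 0% = DMSO vehicle and full inhibition = artemisinin control.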 Note: nearly all actives have a fitted effect of over 60% in size. Note: potency is the fitted concentration of half-maximal effect. The settings on record: P. falciparum in erythrocytes, SYBR Green DNA, 72 h, at 28.7 µM (top of the series). In short, it runs like this: (§1)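 Three-day growth assay of blood-stage parasites in erythrocytes (0.3% parasitemia, 2.5% hematocrit) at 37 C, 5% CO2, quantified by SYBR Green DNA staining after overnight detergent lysis.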

A further test has as its system 7G8. The test is described as above. The settings on record: P. falciparum in erythrocytes, SYBR Green DNA, 72 h; series mostly up to 12.8 µM. Summed up:
as §1

Another test concerns C2A. The description is as above. The conditions noted are these: P. falciparum in erythrocytes, SYBR Green DNA, 72 h; series mostly up to 28.7 µM. Summed up: as §1
In a further test the test system is CP185. The description is as above. The settings on record: P. falciparum in erythrocytes, SYBR Green DNA, 72 h; series mostly up to 28.7 µM. In short, it runs like this:
as §1

The test system of a further test is CP191. The description is as above. The settings on record: P. falciparum in erythrocytes, SYBR Green DNA, 72 h; series mostly up to 28.7 µM. In short, it runs like this: as §1
The next test concerns CP192. The description is as above. The settings on record: P. falciparum in erythrocytes, SYBR Green DNA, 72 h; series mostly up to 28.7 µM. Summed up: as §1
For a further test, the system named is CP215. The test is described as above. The conditions noted are these: P. falciparum in erythrocytes, SYBR Green DNA, 72 h; series mostly up to 28.7 µM. In short, it runs like this: as §1
The subject of another test is CP217. The test is described as above. The settings on record: P. falciparum in erythrocytes, SYBR Green DNA, 72 h; series mostly up to 28.7 µM. Summed up:
as §1

The subject of another test is CP237. The description is as above. The conditions noted are these: P. falciparum in erythrocytes, SYBR Green DNA, 72 h; series mostly up to 28.7 µM. In short, it runs like this:
as §1

The subject of a further test is CP238. The test is described as above. The settings on record: P. falciparum in erythrocytes, SYBR Green DNA, 72 h; series mostly up to 28.7 µM. In short, it runs like this:
as §1

In another test the test system is CP260. The test is described as above. The settings on record: P. falciparum in erythrocytes, SYBR Green DNA, 72 h; series mostly up to 28.7 µM. Summed up: as §1
A further test relates to CP268. Described as above. The settings on record: P. falciparum in erythrocytes, SYBR Green DNA, 72 h; series mostly up to 28.7 µM. In short, it runs like this:
as §1

The next test has as its system CP269. The test is described as above. The settings on record: P. falciparum in erythrocytes, SYBR Green DNA, 72 h; series mostly up to 28.7 µM. Summed up:
as §1

A further test has as its system CP286. Described as above. The conditions noted are these: P. falciparum in erythrocytes, SYBR Green DNA, 72 h; series mostly up to 28.7 µM. In short, it runs like this: as §1
For another test, the system named is CP305. The description is as above. The conditions noted are these: P. falciparum in erythrocytes, SYBR Green DNA, 72 h; series mostly up to 28.7 µM. In short, it runs like this:
as §1

The subject of the next test is CP335. The description is as above. The settings on record: P. falciparum in erythrocytes, SYBR Green DNA, 72 h; series mostly up to 12.8 µM. Summed up: as §1
Another test deals with DFO2036. Described as above. The settings on record: P. falciparum in erythrocytes, SYBR Green DNA, 72 h; series mostly up to 28.7 µM. Summed up:
as §1

Another test concerns DIV14. The test is described as above. The settings on record: P. falciparum in erythrocytes, SYBR Green DNA, 72 h; series mostly up to 28.7 µM. In short, it runs like this:
as §1

In the next test the test system is DIV17. The test is described as above. The conditions noted are these: P. falciparum in erythrocytes, SYBR Green DNA, 72 h; series mostly up to 28.7 µM. Summed up: as §1
The subject of a further test is Dd2. The description is as above. The conditions noted are these: P. falciparum in erythrocytes, SYBR Green DNA, 72 h; series mostly up to 28.7 µM. Summed up:
as §1

The subject of the next test is ECU. The test is described as above. The settings on record: P. falciparum in erythrocytes, SYBR Green DNA, 72 h; series mostly up to 28.7 µM. In short, it runs like this: as §1
For another test, the system named is FAB9. Described as above. The settings on record: P. falciparum in erythrocytes, SYBR Green DNA, 72 h; series mostly up to 28.7 µM. In short, it runs like this: as §1
In the next test the test system is GB4. Described as above. The settings on record: P. falciparum in erythrocytes, SYBR Green DNA, 72 h; series mostly up to 28.7 µM. Summed up: as §1
The subject of the next test is HB3. The description is as above. The conditions noted are these: P. falciparum in erythrocytes, SYBR Green DNA, 72 h; series mostly up to 28.7 µM. In short, it runs like this: as §1
The next test has as its system JCK. Described as above. The settings on record: P. falciparum in erythrocytes, SYBR Green DNA, 72 h; series mostly up to 28.7 µM. In short, it runs like this: as §1
Another test concerns P93_24. The description is as above. The conditions noted are these: P. falciparum in erythrocytes, SYBR Green DNA, 72 h; series mostly up to 28.7 µM. Summed up:
as §1

Another test relates to P94_40. The test is described as above. The settings on record: P. falciparum in erythrocytes, SYBR Green DNA, 72 h; series mostly up to 28.7 µM. Summed up: as §1
A further test deals with PAD. The description is as above. The conditions noted are these: P. falciparum in erythrocytes, SYBR Green DNA, 72 h; series mostly up to 28.7 µM. In short, it runs like this:
as §1

For another test, the system named is PC15. Described as above. The conditions noted are these: P. falciparum in erythrocytes, SYBR Green DNA, 72 h; series mostly up to 28.7 µM. Summed up: as §1
In a further test the test system is PC26. The test is described as above. The conditions noted are these: P. falciparum in erythrocytes, SYBR Green DNA, 72 h; series mostly up to 28.7 µM. Summed up: as §1
Another test relates to PC49. The test is described as above. The settings on record: P. falciparum in erythrocytes, SYBR Green DNA, 72 h; series mostly up to 28.7 µM. In short, it runs like this:
as §1

The subject of a further test is SC27B. Described as above. The settings on record: P. falciparum in erythrocytes, SYBR Green DNA, 72 h; series mostly up to 28.7 µM. Summed up: as §1
In another test the test system is TAB113. The test is described as above. The settings on record: P. falciparum in erythrocytes, SYBR Green DNA, 72 h; series mostly up to 28.7 µM. Summed up:
as §1

A further test deals with TAB165. The description is as above. The settings on record: P. falciparum in erythrocytes, SYBR Green DNA, 72 h; series mostly up to 28.7 µM. In short, it runs like this:
as §1

A further test relates to W2. The description is as above. The settings on record: P. falciparum in erythrocytes, SYBR Green DNA, 72 h; series mostly up to 12.8 µM. Summed up: as §1

Ferritin light chain (Equus caballus), sequence (P02791 2-175 limits assumed): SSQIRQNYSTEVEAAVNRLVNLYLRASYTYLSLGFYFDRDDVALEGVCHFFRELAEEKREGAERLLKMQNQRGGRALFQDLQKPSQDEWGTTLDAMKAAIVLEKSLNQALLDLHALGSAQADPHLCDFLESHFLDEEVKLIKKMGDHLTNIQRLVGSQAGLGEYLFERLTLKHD
M-phase phosphoprotein 8 (Homo sapiens), sequence (Q99549 whole entry, looked up): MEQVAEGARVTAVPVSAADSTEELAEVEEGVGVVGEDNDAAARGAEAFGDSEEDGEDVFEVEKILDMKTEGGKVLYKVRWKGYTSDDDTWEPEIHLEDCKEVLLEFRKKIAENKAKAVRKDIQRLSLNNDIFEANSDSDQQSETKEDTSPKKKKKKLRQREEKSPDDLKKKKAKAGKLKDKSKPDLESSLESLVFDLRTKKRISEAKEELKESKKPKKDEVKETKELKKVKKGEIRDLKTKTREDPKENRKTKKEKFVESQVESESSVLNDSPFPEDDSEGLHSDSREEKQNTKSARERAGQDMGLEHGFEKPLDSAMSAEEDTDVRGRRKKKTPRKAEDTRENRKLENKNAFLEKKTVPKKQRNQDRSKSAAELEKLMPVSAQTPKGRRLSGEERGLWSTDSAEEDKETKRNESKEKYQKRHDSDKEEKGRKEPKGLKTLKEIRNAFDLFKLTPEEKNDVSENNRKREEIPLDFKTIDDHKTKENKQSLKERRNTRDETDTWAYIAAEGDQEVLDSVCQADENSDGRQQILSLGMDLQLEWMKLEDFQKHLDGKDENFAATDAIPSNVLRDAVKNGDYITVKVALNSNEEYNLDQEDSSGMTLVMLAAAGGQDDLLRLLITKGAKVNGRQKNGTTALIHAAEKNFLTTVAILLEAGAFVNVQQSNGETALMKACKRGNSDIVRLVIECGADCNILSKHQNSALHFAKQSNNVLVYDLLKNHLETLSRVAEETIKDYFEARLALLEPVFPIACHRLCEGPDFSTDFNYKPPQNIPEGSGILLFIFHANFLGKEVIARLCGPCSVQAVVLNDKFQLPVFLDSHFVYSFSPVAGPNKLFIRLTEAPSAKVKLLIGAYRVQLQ
Luciferin 4-monooxygenase (Photinus pyralis), sequence (P08659 whole entry, looked up): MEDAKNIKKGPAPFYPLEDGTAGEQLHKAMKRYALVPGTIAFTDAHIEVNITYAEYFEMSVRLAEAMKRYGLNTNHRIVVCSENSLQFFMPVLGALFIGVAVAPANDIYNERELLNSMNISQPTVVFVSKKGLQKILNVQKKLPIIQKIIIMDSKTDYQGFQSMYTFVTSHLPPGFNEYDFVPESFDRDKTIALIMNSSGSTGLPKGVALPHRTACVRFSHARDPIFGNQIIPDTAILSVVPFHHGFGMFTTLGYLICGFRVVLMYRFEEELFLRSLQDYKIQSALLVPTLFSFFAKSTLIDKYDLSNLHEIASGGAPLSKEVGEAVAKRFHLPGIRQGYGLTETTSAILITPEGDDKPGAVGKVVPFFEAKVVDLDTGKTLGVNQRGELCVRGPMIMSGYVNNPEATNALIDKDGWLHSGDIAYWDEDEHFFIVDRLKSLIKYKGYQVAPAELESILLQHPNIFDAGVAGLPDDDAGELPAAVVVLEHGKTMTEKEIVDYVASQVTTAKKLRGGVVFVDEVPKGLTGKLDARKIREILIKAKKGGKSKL
ATP-dependent 6-phosphofructokinase (Trypanosoma brucei brucei), sequence (O15648 whole entry, looked up): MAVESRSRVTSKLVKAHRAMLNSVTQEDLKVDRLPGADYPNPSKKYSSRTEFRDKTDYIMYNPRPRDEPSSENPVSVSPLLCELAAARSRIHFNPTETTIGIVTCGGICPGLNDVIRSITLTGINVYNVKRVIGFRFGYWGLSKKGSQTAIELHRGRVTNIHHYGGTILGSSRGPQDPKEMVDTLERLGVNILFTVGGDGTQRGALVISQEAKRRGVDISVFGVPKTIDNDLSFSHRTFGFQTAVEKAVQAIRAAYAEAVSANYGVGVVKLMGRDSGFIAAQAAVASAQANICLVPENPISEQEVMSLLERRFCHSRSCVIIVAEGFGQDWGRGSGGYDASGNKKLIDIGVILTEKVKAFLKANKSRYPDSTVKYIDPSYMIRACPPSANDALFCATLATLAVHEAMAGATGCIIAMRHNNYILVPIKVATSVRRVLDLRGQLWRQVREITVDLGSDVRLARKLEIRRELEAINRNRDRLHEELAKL

For the molecule `N.N.N.N.N.N.N.N.N.N.N.N.N.N.O.O.[Cl-].[Cl-].[Cl-].[Cl-].[Cl-].[Cl-].[Ru].[Ru].[Ru]`, the figures for the Potency in test [1], in test [2] and in [4] were 28.2 µM (active), 25.1 µM (active) and 10 µM (active), respectively. Also, the Potency entry in test [3] is “inactive”.
For `[Hg+][c]1ccccc1`, the Potency in [5] was 11.2 µM (active); in test [6], 8.09 µM (active); in test [7] it was 1.14 µM (active); in test [8], 1.02 µM (active); in the test with 7G8, 1.78 µM (active); with CP192 it was 12 µM (active). Further, the Potency in the test with CP215 is 10.7 µM (active); with CP268, 9.53 µM (active); with CP269 it was 15.1 µM (active); with CP305, 10.7 µM (active); in the test on CP335, 10.7 µM (active); in the test with DIV14, 9.53 µM (active). In addition, the Potency in the test with DIV17 is 13.5 µM (active); in the test with FAB9 it was 7.08 µM (active); in the test with GB4, 9.53 µM (active); with JCK, 11.2 µM (active); with PC15 it was 7.94 µM (active); in the test on PC26, 12 µM (active). Besides, the Potency in the test with PC49 is 3.55 µM (active); with W2 it was 12 µM (active). Besides, the activity, negative = inhibition is 13.8% (inactive) in test [9] (parasite line A) and -0.414% (inactive) in test [9] (parasite line B). Further, the Potency entry in the test on C2A, with CP185, in the test on CP191, in the test with CP217, in the test on CP237 and with CP238 was “inactive” in each case. In addition, the Potency result with CP260, in the test with CP286, with DFO2036, in the test with Dd2, in the test on ECU and in the test on HB3 was “inactive” each time. The Potency result with P93_24, with P94_40, in the test with PAD, in the test with SC27B, in the test with TAB113 and in the test with TAB165 was “inactive” throughout.
